Laboratory results published in PubChem BioAssay (NCATS).
Records with an inconclusive call do not appear. Activity calls are given as the source filed them. The call rests on the fitted dose curve; in most records, active means well fitted inhibition curve with a large enough effect; inconclusive means small, poorly fitted or top-dose-only effect; inactive means flat fitted curve, though single readings scatter.

Key:
Assay in all cases: qHTS profiling for inhibitors of Plasmodium falciparum proliferation (AID 504749); further: nearly all actives have a fitted effect of over 60% in size
Conditions in all cases: P. falciparum in erythrocytes, SYBR Green DNA, 72 h; series mostly up to 28.7 µM
[1] = tested on: ATS95
Summary of the method: (§1)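 Quantitative HTS: compounds pinned into medium, infected erythrocytes added (0.3% parasitemia, 2.5% hematocrit), 72 h culture at 37 C under 5% CO2. Saponin/Triton lysis with SYBR Green I, overnight RT, then fluorescence read.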

[2] = tested on: CP185
Summary of the method: as §1

[3] = tested on: CP194
Summary of the method: as §1

[4] = tested on: CP201
Summary of the method: as §1

[5] = tested on: CP237
Summary of the method: as §1

[6] = tested on: CP238
Summary of the method: as §1

[7] = tested on: CP247
Summary of the method: as §1

[8] = tested on: CP262
Summary of the method: as §1

[9] = tested on: CP265
Summary of the method: as §1

[10] = tested on: CP268
Summary of the method: as §1

[11] = tested on: CP286
Summary of the method: as §1

[12] = tested on: CP305
Summary of the method: as §1

[13] = tested on: CP335
Summary of the method: as §1

[14] = tested on: DIV30
Summary of the method: as §1

[15] = tested on: Dd2
Summary of the method: as §1

[16] = tested on: ECU
Summary of the method: as §1

[17] = tested on: GB4
Summary of the method: as §1

[18] = tested on: HB3
Summary of the method: as §1

[19] = tested on: P94_40
Summary of the method: as §1

[20] = tested on: TAB109
Summary of the method: as §1

Measured: Potency

CO[C@H]1[C@@H](O)CC(OC2[C@@H](O)CC(OC3[C@@H](O)C[C@H](OC4CC[C@@]5(C)C(CCC6C5CC(O)[C@]5(C)[C@H](C7=CC(=O)OC7)CCC65O)C4)O[C@@H]3C)O[C@@H]2C)O[C@@H]1C (stereo not given in full)
inactive: [1] | [2] | [3] | [4] | [5] | [6] | [7] | [8] | [9] | [10] | [11] | [12] | [13] | [14] | [15] | [16] | [17] | [18] | [19] | [20]

CCN(CC)CCO[C@H]1CC[C@@]2(C)C(=CC[C@@H]3[C@H]2CC[C@]2(C)C(=O)CC[C@H]32)C1
inactive: [1] | [2] | [3] | [4] | [5] | [6] | [7] | [8] | [9] | [10] | [11] | [12] | [13] | [14] | [15] | [16] | [17] | [18] | [19] | [20]
